Results reported in PubChem BioAssay AID588405 (Sanford-Burnham Center for Chemical Genomics, 2011).
Among all 360,000 compounds or so, about 6,200 (1.7%) were called active.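 The calls were made as follows: active = inhibition of at least 50% at 20 µM; inactive = the rest.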 Many of the other results were omitted from the sample, so actives are more common in it than they were.

Assay: Peg3 promoter-driven luciferase inhibitors, primary screen, cell-based, HeLa, luciferase luminescence (AID 588405)
Settings: HeLa PEG-Prom luciferase reporter, overnight, at 20 µM, stronger effect = higher value

Row | SMILES | inhibition
1 | O=C(Cc1cccc2ccccc12)NNC(=O)Nc1ccc(Cl)cc1 | -102% (inactive)
2 | O=C(CC[C@H]1O[C@@H](n2ccc(=O)[nH]c2=O)[C@H](O)[C@@H]1O)N[C@H](Cc1ccccc1)C(=O)NCCCN1CCCC1=O | -0.27% (inactive)
3 | O=C(CCCCCn1c(=S)[nH]c2cc3c(cc2c1=O)OCO3)N1CCN(c2ccc(F)cc2)CC1 | -0.75% (inactive)
4 | C/C(CC(=O)Nc1cccc(C(F)(F)F)c1)=N\NC(=O)C(=O)NCC(C)C | -1.6% (inactive)
5 | COc1ccc(CC(=O)Nc2c(C(N)=O)oc3ccccc23)cc1 | 8.96% (inactive)
6 | CC(=O)c1cccc(-c2cnc3c(NC=O)cc(-c4ccc(N5CCN(C)CC5)cc4)cn23)c1 | -143% (inactive)
7 | CC(=O)Oc1ccc(Cn2c(C)c(C(=O)NCc3ccc(C#N)cc3)sc2=O)cc1 | 9.61% (inactive)
8 | COc1ccc(OCC(O)CN(C)C(=O)C(C)Oc2ccccc2)cc1 (stereo not drawn) | 9.53% (inactive)
9 | CCOc1cc2[nH]c(=S)n(Cc3ccc(C(=O)N4CCN(C)CC4)cc3)c(=O)c2cc1OCC | 105% (active)
10 | CCCS(=O)(=O)NC(=O)C1(C)CCN(C(=O)c2sccc2C)C1 (stereo not drawn) | -4.46% (inactive)
11 | COc1cccc(-c2cc3nc(NCc4ccccc4OC)n(C)c(=O)c3s2)c1 | -50% (inactive)
12 | CCOC1=C2[C@@H](CN(S(=O)(=O)c3ccc(C)cc3)[C@H]2c2ccccc2F)[C@H]2C(=O)N(Cc3ccccc3)C(=O)[C@H]2C1 | 6.76% (inactive)
13 | CC(C)n1cnc2c(Nc3cccc(Cl)c3)nc(N(CCO)CCCO)nc21 | 96.1% (active)
14 | Cc1ccc(C(=O)N/C(=C\c2ccco2)C(=O)NC2CCS(=O)(=O)C2)cc1 (stereo not drawn) | 16.9% (inactive)
15 | COc1ccc(-c2oc3ncnc(NCCCO)c3c2-c2ccc(OC)cc2)cc1 | 56.5% (active)
16 | NC(c1csc(NC(=O)Nc2cccc(C(F)(F)F)c2)n1)C1CCCCC1 (stereo not drawn) | 111% (active)
17 | COc1ccccc1Nc1ncnc2c1oc1ccccc12 | -388% (inactive)
18 | Cc1ccc(-n2c(-c3ccc(Cl)cc3)n[nH]c2=S)cc1 | 17.7% (inactive)
19 | CN(O)C(=S)c1ccccc1 | 92.1% (active)
20 | O=C(CN1CCCCCC1)NCCN1C(=O)S/C(=C\c2ccccc2Cl)C1=O | 3.28% (inactive)
21 | CCCNC(=O)C1(C)CCCN(Cc2cccc(C(F)(F)F)c2)C1 (stereo not drawn) | 2.53% (inactive)
22 | COc1cccc(NC(=O)CN(C)C(C)C(=O)Nc2ccc(C#N)cc2)c1 (stereo not drawn) | 20% (inactive)
23 | CCCC(=O)N1CCC1(C)C(=O)NS(=O)(=O)c1ccc(Cl)cc1 (stereo not drawn) | 3.54% (inactive)
24 | CCCc1nc(NCc2ccc3c(c2)OCO3)c2nnn(Cc3ccccc3Cl)c2n1 | 1.34% (inactive)
25 | CCc1nc2c(OCc3ccc(C(F)(F)F)cc3)cccn2c1N(C)C(=O)CC(C)C | 15.7% (inactive)
26 | O=[N+]([O-])c1ccc(CN2CC(N3CC=CC3)CS2(=O)=O)cc1 (stereo not drawn) | -12% (inactive)
27 | Cc1ccc(-c2nc3ccc(Br)cn3c2Cc2ccccc2C(F)(F)F)cc1 | -138% (inactive)
28 | CC[C@@H]1Cc2cc(O)ccc2C2=C1c1ccc(O)cc1C[C@H]2CC | 64.8% (active)
